Source: PubChem (SRMLSC)
Sampled rows, rich in hits. Any-hit rate of the full collection: about 6.5%.
MK inhibit: blocks S. pneumoniae mevalonate kinase; purified MK, PK/LDH-coupled NADH absorbance 340 nm; inhibition, % at 10 µM; 65,000 tested, 0.48% active; AID 555;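 active = ranked among the strongest by inhibition in the single 10 µM screen, a fixed top-ranked set picked for dose follow-up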
PMK inhibit: S. pneumoniae PMK inhibition | purified PMK, PK/LDH-coupled NADH absorbance 340 nm | inhibition, % at 10 µM | 65,000 tested, 0.49% active;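 active = top-ranked compounds by inhibition in the single 10 µM screen, taking a fixed number of the strongest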
NADH enzymes: inhibition of NAD/NADH coupling enzymes, library profiling | 65,000 tested, 0.02% active | coupled PK/LDH NADH assays, four targets | IC50, µM (series often up to 10 µM);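 active = single-dose screening hits from any of four coupled enzyme assays that gave an IC50 when retested across doses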;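 note: the DPM-DC format reads NADH fluorescence rather than 340 nm absorbance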
Autofluor 339: intrinsic fluorescence of library compounds, ex339/em460 – biochemical, MLSMR library, data from DPM-DC assay, artefact control, profiling panel; compound autofluorescence, ex339/em460 nm, NADH buffer; active compounds read high; 1 = no-compound wells, NADH background; fluorescence fold increase at 10 µM; 65,000 tested, 5.5% active;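 active = at 10 µM, mean starting fluorescence two-fold or more over control wells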;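 note: signal is the first read of a kinetic run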
A340 absorber: absorbance at 340 nm | fold change at 10 µM | AID 708 | 65,000 tested, under 10 active | compound absorbance at 340 nm, fold over control;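 active = at 10 µM dose, initial 340 nm absorbance at least 2 fold that of control wells; inactive = change under 2 fold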;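 note: initial absorbance extrapolated from kinetic A340 decline of NADH oxidation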
DPM-DC inhibit: S. pneumoniae DPM-DC inhibition; purified DPM-DC, PK/LDH coupled NADH fluorescence; calls only at 10 µM; AID 556; 65,000 tested, 0.49% active;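 active = the 320 compounds with the highest percent inhibition in the single-dose primary screen, excluding strongly autofluorescent ones, cut at about 32% in these data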;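 note: kinetic rate of NADH fluorescence loss reporting ADP formed by the decarboxylase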
Each line names hits and unclear results; the compound was inactive in the other large screens.

c1ccc(Cn2nnc3c(N4CCc5ccccc5C4)ncnc32)cc1	none
O=C(CCn1c(=S)[nH]c2ccccc2c1=O)N1CCOCC1	none
O=C(c1coc(=O)c(Br)c1)N1CCOCC1	none
COc1cc(OC)c(-c2nn3c(-c4cccnc4)nnc3s2)cc1OC	Autofluor 339 3.85 (not shown: DPM-DC inhibit)
Cc1cccc(CN(C)CCc2ccccn2)c1	MK inhibit 44
COc1cc2[nH]c3c(N4CCN(c5ccc(Cl)cc5)CC4)ncnc3c2cc1OC	Autofluor 339 2.4
Cc1ccc(OCC(=O)N(C)CCc2ccccn2)cc1	MK inhibit 53.0
COC(=O)c1cc(NC2c3ccccc3C(=O)N2CCN2CCOCC2)cc(C(=O)OC)c1 (stereo not drawn)	none
CCN(CC)CCN1C(=O)c2ccccc2NC1c1cccc(F)c1 (stereo not drawn)	Autofluor 339 2.07 (not shown: DPM-DC inhibit)
CCCCc1cc(=O)oc2cc(OCC(=O)N(CC)CC)ccc12	Autofluor 339 2.2 (not shown: DPM-DC inhibit)
CC(=O)c1cc2c(cc1NC(=O)CCc1ccccc1)OCO2	Autofluor 339 2.3
CC1(C)Cc2ccccc2-c2nc(NCCCO)n(-c3ccccc3)c(=O)c21	Autofluor 339 2.15 (not shown: DPM-DC inhibit)
Cc1c(C(=O)NCC2CCCO2)oc2ccc(S(=O)(=O)N3CCCC3)cc12 (stereo not drawn)	none
O=C(COC(=O)Cc1ccc(S(=O)(=O)N2CCOCC2)s1)NCc1ccccc1	MK inhibit 49
Cn1c(C(=O)NCCCN2CCCC2=O)cc2c(=O)n(C)c3ccccc3c21	none
CCOC(=O)Cc1c(C)nc2cc(-c3ccc(C)cc3)[nH]n2c1=O	none
Cc1cc(C(=O)OCCO)c(C#N)c(N)n1	Autofluor 339 2.93 (not shown: DPM-DC inhibit)
COc1ccc(-c2cnn(-c3ccccc3)c2N)cc1OC	none
COc1ccc(CCNC(=O)CN2CCCc3ccccc32)cc1OC	none
Cc1noc(C)c1COC(=O)c1ccc(-c2nc3ccccc3s2)s1	Autofluor 339 4
CCCC(=O)Nc1ccc(N2CCN(C(=O)c3cccs3)CC2)cc1	none
Cn1c(C(=O)NCCCN2CCCC2=O)cc2c(=O)n3ccccc3nc21	Autofluor 339 4.9 (not shown: DPM-DC inhibit)
COc1cccc(C(=O)SC2=NCCS2)c1	none
COCCCNC(=O)c1ccccc1NS(=O)(=O)c1ccc(C)cc1	none
Cc1cc(C)nc(N2CCC(C(=O)Nc3ccc(Oc4ccccc4)cc3)CC2)n1	none
O=C(CN1c2cccc3cccc(c23)S1(=O)=O)NCc1ccc2c(c1)OCO2	none
CCOc1cc(C(=O)NCc2nnc(SCC(=O)OC)n2C)cc(OCC)c1OCC	PMK inhibit 12
COc1ccc(OC)c(NS(=O)(=O)Cc2ccccc2)c1	none
CCCNc1ncccc1C(N)=O	Autofluor 339 3.44 (not shown: DPM-DC inhibit)
CC1=C(C(=O)Nc2cc(C)ccn2)C(c2ccc(C)cc2)C2=C(CCCC2=O)N1 (stereo not drawn)	Autofluor 339 2.29 (not shown: DPM-DC inhibit)
N#Cc1nc(-c2ccccc2F)oc1NCCc1ccccn1	Autofluor 339 2.3 (not shown: DPM-DC inhibit)
O=C(CCCn1c(=O)c2sccc2n(Cc2ccc(F)cc2)c1=O)NCc1ccco1	none
Cc1ccc(S(=O)(=O)N2CCN(Cc3ccccc3C(F)(F)F)CC2)cc1	MK inhibit 44
CCN(CC)S(=O)(=O)c1ccc(C(=O)OCC(=O)N2CCN(C(=O)c3ccco3)CC2)cc1	MK inhibit 48.0
Cc1cc(C)n2cc(CSc3ncccc3C(=O)O)nc2n1	Autofluor 339 5 (not shown: DPM-DC inhibit)
CCOC(=O)CSc1nc2c(c(=O)n(C)c(=O)n2C)n1CCCc1ccccc1	none
CCC(C)NC(=O)c1c(N)n(/N=C/c2ccccn2)c2nc3ccccc3nc12 (stereo not drawn)	none
O=C(CSc1nnnn1-c1ccccc1)CC(=O)Nc1ccc(Cl)cc1	none
COc1ccc(S(=O)(=O)N2CCN(C(=O)CCC3CCCC3)CC2)cc1	none
Cc1ccc(C(c2nnnn2CC2CCCO2)N2CCN(C(=O)c3ccco3)CC2)cc1 (stereo not drawn)	PMK inhibit 32.0
CCN(CC)C(=O)Oc1ccc2c(=O)c(-c3ccc(OC)cc3)c(C)oc2c1	none
Cc1c(C(=O)NCc2ccc3c(c2)OCO3)sc2nc(-c3ccccc3)cn12	DPM-DC inhibit active
O=C(Cc1cn2ccsc2n1)OCc1nc2ccccc2s1	PMK inhibit 25.0
COc1ccc(Cn2c(C)nc3c(c2=O)c2nc4ccccc4nc2n3Cc2ccco2)cc1	none
